Experimental data: PubChem BioAssay AID1159580 (chemical genetic matrix, 2015)
Hit rate of the full screen: of about 5,500 compounds, about 2,000 (36%) were called active. Not shown: some 18% with an inconclusive outcome. Cut-off read from the data, not from the text of the source: active = normalized growth mostly below about 0.91 (no sharp cut-off); inconclusive = no clear call, values can overlap the other calls; inactive = mostly above about 0.92. This is one part of the list.

Assay: chemical genetic growth profiling, strain panel (AID 1159580);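 note: tested at 20 µM; growth read once vehicle control cultures reached saturation at 30 °C; 1 = growth at the plate median or of vehicle wells; lower values mean less growth of the strain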
Details: S. cerevisiae deletion strains, growth OD

Measured: normalized growth

O=C(O)CN(CC(=O)O)Cc1cc2c(-c3ccccc3C(=O)O)c3cc(CN(CC(=O)O)CC(=O)O)c(=O)cc-3oc2cc1O
inactive: locus YAL013W, strain DEP1, stronger effect = lower value 1 | locus YAL021C, strain ccr4, stronger effect = lower value 0.934 | locus YAL030W, strain snc1, stronger effect = lower value 0.962 | locus YBL061C, strain skt5, stronger effect = lower value 0.965 | locus YBR009C, strain hhf1, stronger effect = lower value 0.931 | locus YBR021W, strain FUR4, stronger effect = lower value 0.981 | locus YBR023C, strain chs3, stronger effect = lower value 0.981 | locus YBR171W, strain sec66, stronger effect = lower value 0.965 | locus YBR229C, strain ROT2, stronger effect = lower value 1.01 | locus YBR231C, strain swc5, stronger effect = lower value 0.943 | locus YBR279W, strain paf1, stronger effect = lower value 0.967 | locus YCL011C, strain gbp2, stronger effect = lower value 0.962 | locus YCL016C, strain dcc1, stronger effect = lower value 0.976 | locus YCL029C, strain bik1, stronger effect = lower value 1.02 | locus YCL061C, strain MRC1, stronger effect = lower value 0.937 | locus YCL069W, strain vba3, stronger effect = lower value 0.975 | locus YCR088W, strain abp1, stronger effect = lower value 0.995 | locus YDL005C, strain med2, stronger effect = lower value 0.982 | locus YDL035C, strain GPR1, stronger effect = lower value 0.997 | locus YDL040C, strain nat1, stronger effect = lower value 0.964 | locus YDL074C, strain BRE1, stronger effect = lower value 0.991 | locus YDL101C, strain DUN1, stronger effect = lower value 1.01 | locus YDL134C, strain PPH21, stronger effect = lower value 1.01 | locus YDL185W, strain tfp1, stronger effect = lower value 0.986 | locus YDL192W, strain arf1, stronger effect = lower value 1.02 | locus YDR001C, strain nth1, stronger effect = lower value 0.965 | locus YDR069C, strain doa4, stronger effect = lower value 0.951 | locus YDR101C, strain arx1, stronger effect = lower value 1.01 | locus YDR150W, strain NUM1, stronger effect = lower value 1.02 | locus YDR159W, strain sac3, stronger effect = lower value 0.96 | locus YDR162C, strain NBP2, stronger effect = lower value 0.984 | locus YDR195W, strain ref2 1.04 | locus YDR297W, strain sur2, stronger effect = lower value 0.951 | locus YDR318W, strain mcm21, stronger effect = lower value 1.02 | locus YDR334W, strain swr1, stronger effect = lower value 0.955 | locus YDR335W, strain msn5, stronger effect = lower value 0.932 | locus YDR388W, stronger effect = lower value 1.02 | locus YDR392W, strain spt3, stronger effect = lower value 0.914 | locus YDR502C, strain sam2, stronger effect = lower value 1.02 | locus YEL003W, strain gim4, stronger effect = lower value 0.948 | locus YEL037C, strain rad23, stronger effect = lower value 0.971 | locus YEL061C, strain CIN8 (second series), stronger effect = lower value 0.963 | locus YEL061C, strain CIN8, stronger effect = lower value 1 | locus YER016W, strain bim1, stronger effect = lower value 0.986 | locus YER110C, stronger effect = lower value 1.03 | locus YER111C, strain swi4, stronger effect = lower value 0.934 | locus YER155C, strain BEM2 (second series), stronger effect = lower value 1 | locus YER155C, strain BEM2, stronger effect = lower value 1 | locus YER167W, strain BCK2, stronger effect = lower value 1.02 | locus YFR010W, strain ubp6, stronger effect = lower value 0.992 | locus YGL078C, strain dbp3, stronger effect = lower value 1.02 | locus YGL086W, strain mad1, stronger effect = lower value 1.01 | locus YGL167C, strain pmr1, stronger effect = lower value 0.967 | locus YGL173C, strain kem1, stronger effect = lower value 0.939 | locus YGL227W, strain vid30, stronger effect = lower value 0.977 | locus YGL240W, strain doc1, stronger effect = lower value 0.977 | locus YGL248W, strain PDE1, stronger effect = lower value 1.01 | locus YGL253W, strain hxk2, stronger effect = lower value 0.934 | locus YGR078C, strain PAC10, stronger effect = lower value 0.997 | locus YGR135W, strain pre9, stronger effect = lower value 1 | locus YGR229C, strain SMI1, stronger effect = lower value 0.976 | locus YGR252W, strain gcn5, stronger effect = lower value 1.05 | locus YHR013C, strain ard1, stronger effect = lower value 0.963 | locus YHR030C, strain SLT2, stronger effect = lower value 1 | locus YHR079C, strain IRE1 (second series), stronger effect = lower value 1.02 | locus YHR094C, strain hxt1, stronger effect = lower value 1.01 | locus YHR129C, strain ARP1, stronger effect = lower value 0.997 | locus YHR142W, strain chs7, stronger effect = lower value 0.945 | locus YHR200W, strain rpn10, stronger effect = lower value 1.02 | locus YIL066C, strain RNR3, stronger effect = lower value 0.992 | locus YIL073C, strain SPO22, stronger effect = lower value 1.08 | locus YIL125W, strain kgd1, stronger effect = lower value 1.01 | locus YIR030C, strain dcg1, stronger effect = lower value 1.02 | locus YJL092W, strain hpr5, stronger effect = lower value 0.977 | locus YJL095W, strain BCK1 (second series), stronger effect = lower value 0.961 | locus YJL095W, strain BCK1, stronger effect = lower value 0.976 | locus YJL115W, strain asf1, stronger effect = lower value 0.947 | locus YJL129C, strain trk1, stronger effect = lower value 0.911 | locus YJL134W, strain LCB3, stronger effect = lower value 1.01 | locus YJL154C, strain vps35, stronger effect = lower value 0.984 | locus YJL164C, strain tpk1, stronger effect = lower value 0.929 | locus YJL166W, strain qcr8, stronger effect = lower value 0.969 | locus YJL168C, strain set2, stronger effect = lower value 1.01 | locus YJL187C, strain SWE1 (second series), stronger effect = lower value 0.992 | locus YJL187C, strain SWE1, stronger effect = lower value 0.963
active: locus YAL026C, strain drs2, stronger effect = lower value 0.904 | locus YDR137W, strain rgp1, stronger effect = lower value 0.829 | locus YER015W, strain faa2, stronger effect = lower value 0.897 | locus YHR027C, strain rpn1, stronger effect = lower value 0.874
